According to PubChem BioAssay:
Values joined by “and” are separate entries in the source; they are usually repeats but may differ in a detail not shown here. Identical values can stand only once. For some assays here: Potency and affinity values are given separately. The source holds several records for some structures; these can differ, active in one and inactive in another. Active and inactive are the calls of the source. Rule as the data show it, unless noted: active = parasite load remaining mostly below about 12% (no sharp cut-off); inactive = mostly above about 10%. Bridge positions count the residues as written; N and C are the ends. Square brackets hold non-standard residues; d marks the D form. Peptide text beside a SMILES is read from it. * marks the point of attachment. ξ: configuration not given here. ξDab(CH2SO3H) = NC(CCNCS(=O)(=O)O)C(=O)O; Heptanoyl(6-Me) = CC(C)CCCCC(=O)*; Dab = NCC[CH](N)C(=O)O

Tests used:
[1] = blockers of polyQ-driven CASP3 activation – cell-based (AID 1583); conditions: polyglutamine-induced caspase-3 activation, cell assay; stronger effect = higher value;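 tested at 10 µM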
[2] = yeast 75Q aggregation reduction – 75Q-TubU reporter (AID 1593); conditions: Yeast 75Q polyglutamine aggregation reporter
[3] = restoration of touch response, mutant HTT neurons – whole organism, C. elegans mechanosensory neurons, N-terminal huntingtin (AID 1599); conditions: C. elegans polyQ-huntingtin mechanosensory neurons, stronger effect = higher value
[4] = blockers of cytochrome c efflux from mitochondria – biochemical, purified mitochondria (AID 1603); conditions: stronger effect = lower value;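 also: mouse liver mitochondria challenged with calcium chloride; signal normalized to the plate average as 100%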
[5] = polyglutamine aggregate formation blockers (AID 1604); conditions: polyglutamine-induced protein aggregation inhibition assay; stronger effect = higher value; tested at 2.5 µM
[6] = glutamate transport activators, MN-1 cells, MN-1 cell line (AID 1612); conditions: MN-1 motor neuron cells, stronger effect = higher value;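 also: tested at 1 µM final; 0% = mean of DMSO vehicle wells on each plate; positive means more glutamate uptake than control and negative means less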
[7] = 75Q-TubH aggregate inhibition, S. cerevisiae, yeast (AID 1616); conditions: S. cerevisiae 75Q-TubH polyglutamine aggregation suppression; stronger effect = higher value
[8] = P. berghei load reduction in hepatocytes – cell-based, HepG2, luciferase luminescence, HepG2 viability, primary screen (AID 624349);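 also: 100% = mean of DMSO negative control wells on the same plate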; conditions: P. berghei liver stage in HepG2, luciferase luminescence, concentration not given here; parasite load remaining: stronger effect = lower value; viability: measured here: HepG2 viability without parasites
[9] = EMT-state selective cytotoxicity in co-culture – imaging, PC-3E GFP, TEM4-18 mCherry, primary screen (AID 1345086;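 active = compounds killing one labelled cell type while sparing the other, by normalised counts and ratio limits, not self-fluorescent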;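 as to all read-outs here: cells exposed to compound for 72 h before imaging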;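 as to red/green cell ratio (normalised): normalised mesenchymal count divided by normalised epithelial count so high means epithelial killing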); conditions: PC-3E GFP / TEM4-18 mCherry co-culture, imaging cell counts, at 1 µM; for red/green cell ratio (normalised): actives lie on both sides, counts scaled to control wells, 1 = unselective
[10] = viability loss with induced miR-34 in A549 – imaging, A549 dox-inducible miR-34, nuclei and caspase counts, primary screen (AID 1347080;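 active = compounds whose cell count with miR-34 switched on is under 0.7 times the count with it off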); conditions: A549 miR-34 inducible, Hoechst nuclei count, 48 h
[11] = GFP-Q80 aggregate reduction, neuronal-like cells, cell-based, NGF-treated PC12, GFPQ80 (AID 1614); conditions: PC12 NGF-treated GFP-polyQ80 inclusion reduction;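 also: lower means fewer inclusions and 0 means no inclusions at all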
[12] = galactose survival enhancers in mitochondrial complex I cybrids – cell-based, galactose medium, ATP luminescence, primary screen (AID 1645843;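 active = z-score of at least 1.8 in each of two replicates, scored against plate mean and spread of sample wells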;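 also: positive z means more ATP and so rescue of galactose-driven cybrid death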); conditions: complex I mutant cybrid cells, 72 h, stronger effect = higher value
[13] = measured here: epithelial PC-3E GFP cell survival
[14] = measured here: mesenchymal TEM4-18 mCherry cell survival
[15] = stronger effect = lower value, cell number ratio, induced over uninduced
[16] = measured here: relative caspase fold change +Dox/-Dox
[17] = measured here: total cells with miR-34 induction, stronger effect = lower value
[18] = measured here: total cells without miR-34 induction

Row | SMILES | inhibition [1] | score [2] | rescue above control [3] | cytochrome c release ratio [4] | inhibition of aggregation [5] | glutamate uptake change [6] | aggregation suppression score [7] | parasite load remaining [8] | viability [8] | red/green cell ratio (normalised) [9] | normalised cell number [9, 13] | normalised cell number [9, 14] | fold change [10, 15] | fold change [10, 16] | cell count [10, 17] | cell count [10, 18] | inclusion score [11] | z-score [12]
1 | C#C[C@]1(O)CCC2C3CCC4=Cc5oncc5C[C@]4(C)C3CC[C@@]21C (stereo partly drawn) | 10.9% | 1.04 | 5.61 | 1.19 | 69.1% | -6.15% | 0.874 | 83.8% (inactive) and 19.9% (inactive) | 69% and 89.7% | 1.05 (inactive) | 1.19 | 1.26 | 0.952 (inactive) | 2.2 | 9590 | 10100 |  | 
2 | CCCC(=O)O[C@]1(C(=O)CO)CCC2[C@@H]3CCC4=CC(=O)CC[C@]4(C)C3[C@@H](O)C[C@@]21C (stereo partly drawn) | -18.1% | 1.15 | -7.82 | 1.03 | 77.8% | 33.4% | 1.38 | 170% (inactive) and 68.7% (inactive) | 85% and 121% | 1.26 (inactive) | 1.07 | 1.34 | 0.953 (inactive) | 2.16 | 7610 | 7980 | 2 | 
3 | C[C@]12CCC3c4ccc(OS(=O)(=O)O)cc4CCC3C1CCC2=O (stereo partly drawn) |  |  |  |  |  |  |  | 45.1% (inactive) | 102% | 0.91 (inactive) | 0.94 | 0.86 | 0.918 (inactive) and 0.865 (inactive) | 1.03 and 4.55 | 9150 and 11800 | 9970 and 13700 |  | 0.9 (inactive)
4 | CCCCCCCCCCCCC[N+](C)(C)Cc1ccccc1 | 73.1% | -0.05 | 0 | 5.81 | 25% | 18.1% | -0.017 | 85.2% (inactive) and -0.62% (inactive) | 75.6% and 58.8% | 0.62 (inactive) | 0.83 | 0.51 | 0.898 (inactive) | 1.61 | 74.5 | 83 |  | 
5 | CC(=O)OCC(=O)[C@@]1(O)CCC2C3CCC4=CC(=O)C=CC4(C)C3[C@@H](O)C[C@@]21C (stereo partly drawn) | 26% | 0.73 | -9.27 | 0.8 | 51% | 16.1% | 0.991 | 118% (inactive) and 56% (inactive) | 73.8% and 82.3% | 1.41 (inactive) | 1 | 1.41 | 0.859 (inactive) | 2.47 | 6780 | 7890 | 2 | 
6 | Nc1ncnc2c1ncn2C1O[C@H](COP(=O)(O)O)[C@@H](O)[C@H]1O (stereo partly drawn) | 5.37% | 1.5 | 1.04 | 0.86 | 92.6% | -13.1% | 1.2 | 124% (inactive) and 48.3% (inactive) | 75.9% and 108% | 0.96 (inactive) | 1.18 | 1.13 | 0.861 (inactive) | 1.84 | 11700 | 13600 | 2 | 
7 | CCCCC(=O)O[C@H]1CCC2C3CCc4cc(O)ccc4C3CC[C@@]21C (stereo partly drawn) | 15.8% | -2.02 | 17.4 | 1.02 | 26.4% | 19.7% | 0.271 | 83% (inactive) and 44.1% (inactive) | 74.5% and 87.8% | 0.95 (inactive) | 0.89 | 0.84 | 0.938 (inactive) | 1.71 | 10200 | 10900 |  | 
8 | Nc1ccn(C2O[C@H](CO)[C@@H](O)[C@@H]2O)c(=O)n1 (stereo partly drawn) | 26% | 1.28 | 1.26 | 1.03 | 77.5% | -13.5% | 1.27 | 129% (inactive) and 95.7% (inactive) | 74% and 95.8% | 1.61 (inactive) | 0.27 | 0.43 | 0.952 (inactive) | 1.13 | 1930 | 2030 |  | 
9 | N[C@@H]1[C@@H](O)[C@H](O)[C@@H](CO)O[C@H]1O | -15.7% | 0.98 | 5.73 | 0.85 | 66.7% | 9.21% | 1.04 | 80.5% (inactive) and 72% (inactive) | 75.2% and 93.7% | 1.04 (inactive) | 1.08 | 1.12 | 0.914 (inactive) | 0.981 | 11500 | 12600 | 2 | 
10 | CN[C@@H]1C(OC2[C@H](O[C@H]3[C@H](O)[C@@H](O)[C@H](N=C(N)N)[C@@H](O)[C@@H]3N=C(N)N)OC(C)[C@]2(O)CO)OC(CO)C(O)C1O (stereo partly drawn) | -7.45% | 1.24 | 1.04 | 0.93 | 82.2% | -1.61% | 1.17 | 87.5% (inactive) and 63.1% (inactive) | 69.8% and 93.3% | 1.34 (inactive) | 1.05 | 1.41 | 0.819 (inactive) | 1.34 | 10800 | 13200 | 2 | 
11 | CCC(=O)OCC(=O)C1(OC(=O)CC)C(C)CC2C3CCC4=CC(=O)C=CC4(C)C3(Cl)C(O)CC21C (stereo not drawn) | -26% | 0.15 | -4.19 | 1.11 | 41.7% | 23.7% | 1.25 | 142% (inactive) and 79.4% (inactive) | 78.6% and 97.5% | 1.47 (inactive) | 0.88 | 1.29 | 0.749 (inactive) | 1.52 | 6530 | 8720 | 2 | 
12 | C[C@@H]1CC2C3C[C@H](F)C4=CC(=O)C=C[C@]4(C)[C@@]3(F)[C@@H](O)C[C@]2(C)[C@@]1(O)C(=O)CO (stereo partly drawn) | 14.1% | 1.53 | 11.3 | 1.19 | 57.7% | 16.9% | 0.927 | 21.3% (inactive) | 92.2% | 1.15 (inactive) | 1.15 | 1.33 | 0.92 (inactive) | 1.86 | 7830 | 8520 | 2 | 
13 | CO[C@@]1(NC(=O)CSCC#N)C(=O)N2C(C(=O)O)=C(CSc3nnnn3C)CSC21 (stereo partly drawn) | 20.8% | 1.29 | -0.81 | 0.56 | 33.3% | -5.52% | 1.5 | 99.4% (inactive) and 54.5% (inactive) | 73% and 111% | 0.89 (inactive) | 1.07 | 0.95 | 0.923 (inactive) | 3.61 | 12200 | 13200 | 2 | 
14 | CC(=O)O[C@H]1C[C@@]2(C)[C@@H](C[C@@H](O)C3[C@]2(C)CC[C@H]2[C@H](C)[C@H](O)CC[C@]32C)/C1=C(/CCC=C(C)C)C(=O)O (stereo partly drawn) | 8.99% | 1.55 | -0.35 | 1.24 | 12.1% | 11.6% | 1.1 | 99.6% (inactive) and 102% (inactive) | 71.9% and 91.9% | 1.29 (inactive) | 1.06 | 1.36 | 0.927 (inactive) | 1.7 | 11800 | 12700 | 2 | 
15 | CC[C@H]1CN2CCc3cc(OC)c(OC)cc3C2C[C@@H]1CC1NCCc2cc(OC)c(OC)cc21 (stereo partly drawn) | 43.8% | 1.69 | -0.41 | 1.03 | 67.5% | -39.3% | 1.03 | -0.06% (active) and -0.06% (inactive) | 69.1% and 43.7% | 0.69 (inactive) | 0.22 | 0.15 | 1.07 (inactive) | 1.51 | 2470 | 2320 |  | 
16 | COC(=O)C1[C@H]2C[C@H]3c4[nH]c5ccccc5c4CCN3C[C@@H]2CC[C@@H]1O (stereo partly drawn) | -35.1% | 1.22 | 15.8 | 0.69 | 9.99% | -7.18% | 1.41 | 81.2% (inactive) and 40.6% (inactive) | 73.2% and 95.3% | 1.01 (inactive) | 1.03 | 1.04 | 0.924 (inactive) | 3.3 | 12100 | 13100 | 2 | 
17 | CCC(C)C1NC(=O)C(CCNCS(=O)(=O)O)NC(=O)C(NC(=O)C(CCNCS(=O)(=O)O)NC(=O)C(NC(=O)C(CCNCS(=O)(=O)O)NC(=O)CCCCC(C)C)C(C)O)CCNC(=O)C(C(C)O)NC(=O)C(CCNCS(=O)(=O)O)NC(=O)C(CCNCS(=O)(=O)O)NC(=O)C(C(C)CC)NC1=O (stereo not drawn) ({Heptanoyl(6-Me)}-[ξDab(CH2SO3H)]T[ξDab(CH2SO3H)][Dab][ξDab(CH2SO3H)]II[ξDab(CH2SO3H)][ξDab(CH2SO3H)]T; lactam 4-C; configuration not given here) | 16.7% | 0.3 | 0 | 1.4 | 59.3% | -9.16% | 0.253 | 124% (inactive) and 57.4% (inactive) | 68.9% and 92.3% | 1.41 (inactive) | 1.02 | 1.44 | 0.942 (inactive) | 0.679 | 11200 | 11900 |  | 
18 | C#C[C@]1(OC(C)=O)CCC2C3CCC4=CC(=O)CC[C@@H]4C3CC[C@@]21C (stereo partly drawn) | 17.5% | 0.07 | 0.31 | 1.09 | 7.32% | 12.7% | 0.237 | 88.9% (inactive) and 45.6% (inactive) | 69.5% and 94.9% | 1.18 (inactive) | 1 | 1.17 | 0.881 (inactive) | 2.11 | 10900 | 12400 |  | 
19 | CC1(C)C2CC[C@]3(C)C(C(=O)C=C4[C@@H]5C[C@@](C)(C(=O)O)CC[C@]5(C)CC[C@]43C)[C@@]2(C)CC[C@@H]1OC(=O)CCC(=O)O (stereo partly drawn) | 59.3% | 2.57 | -3.48 | 3.47 | 66.7% | -2.75% | 1.68 | 124% (inactive) and 24.9% (inactive) | 99.6% and 85.2% | 0.99 (inactive) | 1.01 | 1 | 0.887 (inactive) | 2.9 | 10800 | 12200 |  | 
